# Test results from PubChem BioAssay AID463173 (ICCB-Longwood Screening Facility, Harvard Medical School, 2010).
# About 4,300 (8.3%) of roughly 52,000 compounds were called active. Only a selection was taken, and actives are over-represented in it overall. Unmarked numbers belong to inactive results. Cut-off read from the data, not from the text of the source: active = survival mostly below about 52% (no sharp cut-off); inactive = mostly above about 56%.
# Tested on: DeltatarO mutant
# Experiment: growth inhibition of S. aureus wild type versus tarO mutant, primary screen, teichoic acid synthesis inhibitors, RN4220, OD600 (AID 463173)
# Conditions: OD600, 18 h, hits give low values, screened at 18.75 µg/mL (by protocol)
row,Structure (SMILES),survival
1,CCn1c(-c2ccc(S(=O)(=O)N3CCOCC3)cc2)csc1=Nc1ccc(C)c(Cl)c1,73%
2,O=C(NCc1ccco1)c1ccc2c(c1)N(Cc1ccccc1F)C(=O)c1ccccc1S2=O (configuration not stated),90%
3,COC(=O)c1ccccc1NC(=O)CSc1nc2ccsc2c(=O)n1CCC(C)C,88%
4,CCN(CC)C(=O)c1cc(-c2ccccc2)on1,101%
5,CC1=C(C(=O)NCc2cccc(F)c2)C2(CCCCC2)OC1=O,37% (active)
6,COc1ccc(C(CC(=O)Nc2cc(OC)c(OC)c(OC)c2)N2Cc3ccccc3C2=O)cc1 (configuration not stated),57%
7,Cc1cc(C)c2c(=O)cc(C(=O)NCCc3ccc(S(N)(=O)=O)cc3)oc2c1,61%
8,COc1ccc(Cl)cc1NC(=O)N1CCC(CN2CCc3ccccc3C2)CC1,109%
9,Cc1ccc(CNC(=O)C2CCN(c3nn4cc(-c5ccc(F)cc5)nc4s3)CC2)cc1,87%
10,CCc1ccc(NC(=O)C2CCCN(S(=O)(=O)c3c(C)noc3/C=C/N(C)C)C2)cc1 (configuration not stated),42% (active)
11,NS(=O)(=O)c1ccc(CCNC(=O)c2nc(SCc3ccccc3F)ncc2Cl)cc1,45%
12,CCC(C)NC(=O)c1ccc(Cn2c(=O)c3cccn3c3cccnc32)cc1 (configuration not stated),116%
13,Cn1cc(-c2cc3n(n2)CCC(=O)N3CCCC(=O)Nc2ccc(F)cc2F)c2ccccc21,128%
14,Cc1ccccc1C(=O)Nc1cccc(C(=O)OCc2cc(=O)n3c4c(sc3n2)CCCC4)c1,46% (active)
15,CC(C)c1ccc(NC(=O)CCNS(=O)(=O)c2ccc3c(c2)CCCC(=O)N3)cc1,77%
16,O=S(=O)(Nc1nc2n(n1)C(c1ccc(F)cc1)C=C(c1ccc(Cl)cc1)N2)c1ccccc1 (configuration not stated),42% (active)
17,Cc1ccc(-c2csc(NC3OC(=O)c4c#cccc43)n2)cc1 (configuration not stated),94%
18,CCC(=O)N1CCc2cc(Br)cc(S(=O)(=O)CCC(=O)N(C)c3cccc(C)c3)c21,62%
19,c1ccc(CN2CCN(c3ncnc4c3cnn4-c3ccccc3)CC2)cc1,69%
20,CCN(CC)C(=O)/C(=C\c1ccc(OC)c(OC)c1)n1ccccc1=O,103%
21,O=C(CCS(=O)(=O)c1nc(-c2ccc3c(c2)OCO3)cc(C(F)(F)F)n1)Nc1ccc(Br)cc1,94%
22,CCc1cccc(C)c1Nc1c(-c2cccc(O)c2)nc2sccn12,105%
23,CCCSc1ncc(Cl)c(C(=O)Nc2sc3c(c2C(=O)OC)CCCC3)n1,53%

row,Structure (SMILES),survival
1,Cc1cccc(NC(=O)c2c(C)cc(C)nc2SCC(=O)Nc2c(C)cc(C)cc2C)c1,52%
2,COc1ccc(Nc2ncc(C(=O)Nc3ccc(F)cc3F)c3ccccc23)cc1,35% (active)
3,Cc1ccc(CNC(=O)NCc2noc3ccc(C)cc23)cc1,47%
4,CC(=O)c1ccc(NC(=O)C2CCN(S(=O)(=O)c3ccc4[nH]c5c(c4c3)CCCCC5)CC2)cc1,94%
5,C=CCNC(=S)N1CCC(C(=O)c2ccc(C)cc2)CC1,103%
6,Cc1cccc(CCNC(=O)C2CCCN(S(=O)(=O)c3ccc4c(c3)oc(=O)n4C)C2)c1 (configuration not stated),102%
7,COc1cc(C(=O)Nc2ccccc2-c2nc(-c3ccc(C)cc3)no2)cc(OC)c1OC,53%
8,CC(C)c1ccc(OCC(=O)Nc2ccc(S(=O)(=O)Nc3ncccn3)cc2)cc1,75%
9,CCc1ccc(C2CC(=O)N(c3cccc(C(F)(F)F)c3)C3=C2C(=O)OC3)cc1 (configuration not stated),57% (active)
10,CCCCn1c(C)nc2ccccc21,104%
11,Cc1cccc(NC(=O)CSc2nc3ccccc3nc2N2CCOCC2)c1C,51%
12,O=C(c1cnn(-c2ccc(F)cc2)c1-n1cccc1)N1CCN(c2cccc(Cl)c2)CC1,70%
13,CCN(CC)CCOC(=O)c1ccc(NC(=O)c2cc3c(s2)-c2ccccc2OC3)cc1,-7% (active)
14,COc1ccc(CCN2C(=O)NC(NC(=O)c3ccccc3OC)(C(F)(F)F)C2=O)cc1OC (configuration not stated),77%
15,CCN(CC)c1ccc(NC(=O)C(Cc2ccccc2)NS(=O)(=O)c2ccc(Br)s2)c(C)c1 (configuration not stated),117%
16,Cc1ccc(NC(=O)CN2C(=O)COc3ccc(S(=O)(=O)Nc4ccccc4)cc32)c(C)c1,54%
17,Cc1cccc(Cn2nnc3c(=O)[nH]c(C4CCCN(C(=O)c5ccccc5Cl)C4)nc32)c1 (configuration not stated),71%
18,CCC(C)NC(=O)CSc1nc2c(sc3ccccc32)c(=O)n1CCc1ccc(OC)c(OC)c1 (configuration not stated),66%
19,Cc1cn2c(=O)cc(COC(=O)COc3ccc(C)c(C)c3)nc2s1,67%
20,COc1cccc(CNC(=O)Cn2c(SCC(=O)Nc3ccc(F)cc3)nc3ccccc32)c1,8% (active)
21,CCC1CN(C(=O)N2CCC(C(=O)NCc3ccc(OC)cc3OC)CC2)c2cc(C)ccc2O1 (configuration not stated),79%
22,CSc1ccc(CNC(=O)c2cc3cc(S(=O)(=O)N4CCCCC4)ccc3n2C)cc1,95%
23,CCc1nn(CC(=O)NCc2ccc(C)cc2)c(=O)c2cc3occc3n12,105%

row,Structure (SMILES),survival
1,Cc1ccc(-n2ncc(C(=O)NCCCN3CCN(C)CC3)c2C2CCN(C(=O)OC(C)(C)C)CC2)c(C)c1,105%
2,O=c1oc(-c2cccc3ncccc23)nn1Cc1ccccc1F,102%
3,Cc1ccc2oc(C(=O)Nc3ccc(S(=O)(=O)Nc4ncccn4)cc3)cc(=O)c2c1,70%
4,O=C(Nc1ccccc1)c1cc2c(-c3ccccc3)nn(-c3ccccc3)c2s1,44% (active)
5,CCCc1cc(=O)oc2cc(C)c3c(-c4ccccc4)c(C)oc3c12,-10% (active)
6,Cc1ccc(C(=O)N/C(=C\c2cn(S(=O)(=O)N(C)C)c3ccccc23)C(=O)NCCCn2ccnc2)cc1,80%
7,COc1ccc(/C=C(/C#N)c2nc(-c3ccc(-c4ccccc4)cc3)cs2)cc1,73%
8,COc1ccc(N2CCN(S(=O)(=O)c3ccc4c(c3)C(C(C)C)C(=O)N4)CC2)cc1 (configuration not stated),125%
9,O=C(c1ccccc1Cl)N(Cc1ccco1)c1ccccn1,55%
10,Cc1cccc(-c2nc3c4ccccc4nc(NCc4ccc(Cl)cc4)n3n2)c1,44% (active)
11,O=C(Cc1ccc(F)cc1)NCCc1csc2nc(-c3ccc(Cl)cc3)nn12,95%
12,CCn1cc2nc(SCc3c(F)cccc3Cl)n(CCc3ccccc3)c(=O)c2n1,52% (active)
13,Cc1ccc(-c2nc(NC(=O)CSc3nc(C)nc4sc5c(c34)CCCC5)ns2)cc1,53%
14,COc1ccc(N2CC(NC(=O)c3ccc(OC(C)C)cc3)CC2=O)cc1 (configuration not stated),0% (active)
15,CCN1c2ccccc2-c2nc(SCC(=O)Nc3cccc(C)c3C)ncc2S1(=O)=O,101%
16,CCOc1ccc(N(C(=O)c2ccc(C)cc2)S(=O)(=O)c2ccc3c(c2)n(C)c(=O)n3C)cc1,45%
17,CCc1ccccc1NC(=O)c1ccc2nc(C(C)C)oc2c1,73%
18,O=c1cc(Nc2cccc(Br)c2)[nH]c(=O)[nH]1,68%
19,COc1cc(NC(=O)C2CCN(S(=O)(=O)c3ccc4c(c3)oc(=O)n4C)CC2)cc(OC)c1,102%
20,O=c1c2oc3ccccc3c2n(Cc2ccc(Cl)cc2)c(=O)n1Cc1ccccc1,108%
21,Cn1c(SCc2ccccc2)nnc1-c1ccccc1,93%
22,CCN(CC)CCCNC(=O)c1ccc2c(c1)sc1nc(-c3ccc(C)cc3)cn12,24% (active)
23,O=C(NCc1cccc(F)c1)c1ccc(-n2cnc3cccnc32)cc1,97%

row,Structure (SMILES),survival
1,OC1(C#Cc2ccccc2)CCCCC1,104%
2,CCc1ccc(NC(=O)Cn2c(=O)n(-c3ccc(Cl)c(Cl)c3)c(=O)c3c(C)c(C)sc32)cc1,97%
3,COc1ccc(CC(=O)Nc2nc3c(s2)CC(C)CC3)cc1 (configuration not stated),75%
4,COc1ccccc1OCCCCn1c(C2CC(=O)N(c3ccccc3Cl)C2)nc2ccccc21 (configuration not stated),61%
5,CC(C)c1ccc(OCc2cc(=O)n3c4c(sc3n2)CCCC4)cc1,73%
6,O=S(=O)(NCCS(=O)(=O)N1CCN(c2ccccc2)CC1)c1ccc(Br)cc1,91%
7,COc1ccccc1C(=O)Oc1c(Sc2ccccc2)c(C)nn1-c1ccccc1,62%
8,Cc1ccc(-c2nc3c4ccccc4n(Cc4cccc(Cl)c4)c(=O)n3n2)cc1,123%
9,Cc1cccc(NC(=O)C2CCCN(S(=O)(=O)c3cccc4nonc34)C2)c1C (configuration not stated),119%
10,CCOC(=O)c1cccc(NC(=O)C(CC(C)C)N2Cc3ccccc3C2=O)c1 (configuration not stated),128%
11,CCC(C)NC(=O)c1cc2n(n1)CCCN(Cc1ccc(C)cc1)C2=O (configuration not stated),74%
12,CCc1nnc(SCc2nc(-c3ccc(OC)c(OC)c3)oc2C)c2cc3sc(C)cc3n12,69%
13,CCCCC(=O)Nc1ccc(C(=O)OCc2cc(=O)n3ccsc3n2)cc1,75%
14,COc1ccc(OC)c(-c2cc(C(=O)NCCc3ccccc3)c3c(-c4ccc(C)cc4)[nH]nc3n2)c1,67%
15,CCOC(=O)c1ccccc1NC(=O)Cn1c(=O)n(Cc2nc(-c3ccccc3)no2)c(=O)c2ccccc21,72%
16,Cc1nn(C(C)(C)C)c(OC(=O)c2cccc(F)c2)c1Sc1ccccc1,24% (active)
17,Cc1ccc(CNC(=O)c2ccc3c(c2)CCN3S(=O)(=O)c2ccc(Br)cc2)cc1,80%
18,O=S(=O)(c1ccccc1)c1nnn2c1nc(NCc1cccs1)c1sccc12,87%
19,CCN(Cc1ccccc1)C(=O)CN1C(=O)COc2ccc(S(=O)(=O)N3CCOCC3)cc21,98%
20,Cc1ccc(NC2(c3ccccc3)C(=O)c3ccccc3C2=O)cc1F,58% (active)
21,CCCCOc1ccc(CNC(=O)CCCN2C(=O)CSc3c2c(C)nn3-c2ccccc2)cc1,72%
22,COc1cc(OC)cc(C(=O)Nc2ccc3nc(N4CCC(C)CC4)cc(C)c3c2)c1,51%
23,COc1cccc(NC(=O)CSc2nc(C)c(Cc3ccccc3)c(=O)[nH]2)c1,58%
